Screening results deposited in PubChem by NMMLSC.
MEP2-GFP yeast = alters MEP2-GFP fluorescence in TOR pathway yeast screen; S. cerevisiae MEP2-GFP strain, flow cytometry GFP, 3 h; 100% = DMSO control level; GFP response vs DMSO, % at 10 µM; actives 0.51% (n = 330,000);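 active = GFP response versus DMSO above a set limit, roughly screen mean plus 3 SD, cut at about 180% in these data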;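 note: median GFP fluorescence of the barcode-gated MEP2-GFP cells per well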
RPL19A-GFP yeast = alters RPL19A-GFP fluorescence in TOR pathway yeast screen; percent response vs DMSO, % at 10 µM; actives 0.3% (n = 330,000); S. cerevisiae RPL19A-GFP strain, flow cytometry, 3 h; active compounds read low; AID 2025;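 active = percent response vs DMSO below 50%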;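 note: median channel GFP fluorescence of the barcoded RPL19A-GFP strain; ratio of sample median GFP to plate DMSO average so 100% = DMSO; lower means less RPL19A-GFP as with rapamycin TOR inhibition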
AGP1-GFP MLPCN = alters AGP1-GFP fluorescence in TOR pathway yeast screen. actives 0.02% (n = 320,000). GFP response vs DMSO, % at 10 µM. S. cerevisiae AGP1-GFP multiplex flow cytometry, 3 h; GFP as percent of DMSO wells;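 active = GFP response relative to DMSO above a set limit, near screen average plus 3 SD, cut at about 150% in these data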;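 note: median GFP channel fluorescence of the gated AGP1 strain per well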
CIT2-GFP yeast = alters CIT2-GFP fluorescence in TOR pathway yeast screen; S. cerevisiae CIT2-GFP strain, flow cytometry, 3 h; 100 means same as DMSO wells; GFP response vs DMSO, % at 10 µM; actives 0.065% (n = 320,000); AID 2029;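 active = GFP response relative to DMSO above a set limit, near the screen mean plus 3 SD, cut at about 150% in these data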;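 note: ratio of well median GFP fluorescence to mean of DMSO wells on the plate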
Myeloid diff MLP = myeloid differentiation induction; ER-HoxA9 myeloid progenitors, lysozyme-GFP differentiation, flow cytometry; calls only at 10 µM; actives 1% (n = 360,000); AID 624256;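 active = normalized GFP-positive differentiation at or above the plate's own cutoff, the solvent-only control mean plus 3 SD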;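 note: cells exposed to compound for four days before flow analysis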
LAP4-GFP MLPCN = modulators of TOR pathway LAP4-GFP in S. cerevisiae; S. cerevisiae LAP4-GFP multiplex, flow cytometry GFP, 3 h; median GFP as percent of DMSO wells; GFP response vs DMSO, % at 10 µM; actives 0.34% (n = 320,000); AID 2023;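 active = GFP response vs DMSO above a set limit, about the screen mean plus 3 SD, cut at about 150% in these data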
Myeloid diff = promotes myeloid progenitor differentiation. shares compounds with Myeloid diff MLP. ER-HoxA9 myeloid progenitors, GFP/Mac1 double-positive flow. calls only. actives 2% (n = 2,300);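 active = share of green or green-and-red cells above 9 and 9% in run 1 or 4 and 3% in run 2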
GFP autofluor = counter-screen for myeloid differentiation promoters: compound fluorescence; shares compounds with Myeloid diff MLP; ER-HoxA9 myeloid progenitors, no estrogen, GFP autofluorescence flow cytometry; vehicle wells 0%, positive control 100%; fluorescence response, % (test concentration not listed); actives 7.4% (n = 2,300); AID 651707;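 active = over 5% cells positive for green fluorescent reporter, or over 2% positive for both it and APC stain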;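 note: range taken on the double positive population between DMSO and positive control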
Starred values were filed as active, the others as inactive; i = inactive; ? = inconclusive; . = no result shown; + = active, no number. Most compounds without a hit are left out; they make up all but 1.8% or so of the library.

SMILES	MEP2-GFP yeast	RPL19A-GFP yeast	AGP1-GFP MLPCN	CIT2-GFP yeast	Myeloid diff MLP	LAP4-GFP MLPCN	Myeloid diff	GFP autofluor
O=c1[nH]cc(-c2ccc(Br)cc2)n1Cc1ccccc1	90	107	106	102	i	99	i	0
O=C(c1ccc(F)cc1)N1CCN(C2CCCCC2)CC1	105	110	109	103	i	99	.	.
COc1ccccc1C(NC(C)=O)c1c(O)ccc2ccc(O)cc12 (stereo unspecified)	98	95	105	96	i	116	.	.
CCOC(=O)c1[nH]c2ccccc2c1NC(=O)c1ccc(Br)o1	103	100	98	101	+	126	i	0
O=C(CSc1ncnc2nc[nH]c12)c1ccc2ccccc2c1	104	99	107	98	+	110	i	0
CCCCOc1cccc(C2C(C(=O)c3ccc(C)o3)=C(O)C(=O)N2c2nnc(C)s2)c1 (stereo unspecified)	.	.	.	.	+	.	i	2
C=CCn1c(=O)/c(=C2/Sc3ccccc3N2CC)s/c1=C1/C(=O)NN=C1C	146	99	104	138	.	143	.	.
CCOc1ccc(OCc2ccc(C(=O)NN)o2)cc1	97	91	98	96	+	98	i	0
CC(C)(C)OC(=O)N1CCC(C(=O)N[C@@H](Cc2ccccc2)C(=O)O)(c2ccccc2)CC1	100	99	96	93	i	95	.	.
COc1ccc(N2CC(NC(=O)N(C)CCC#N)CC2=O)cc1 (stereo unspecified)	104	102	101	103	i	105	.	.
CC(C)C(=O)N1CCN(c2ccc(NC(=O)c3ccc4c(c3)OCCO4)cc2Cl)CC1	98	92	96	92	i	98	.	.
COc1ccc(N2CCN(CC(=O)c3ccc(O)cc3O)CC2)cc1	102	92	95	98	i	91	.	.
COc1cc(NC(=O)c2cc3nc(C4CC4)cc(C(F)(F)F)n3n2)c(OC)cc1Cl	107	105	107	119	i	104	i	0
CC(C)(C)N(Cc1ccccc1)C(=O)CSc1nnc(CNc2ccc(F)cc2)o1	94	94	99	101	i	93	.	.
O=C(N/N=C/c1ccc([N+](=O)[O-])o1)c1ccc2c(c1)OCO2	94	105	65	?	i	83	i	0
O=C(Cn1c(=O)oc2ccccc21)Nc1ccc(F)c(F)c1	108	106	108	107	i	93	.	.
Cc1ccccc1NC(=O)c1sc2nc[nH]c(=O)c2c1C	95	94	89	87	i	91	i	0
Brc1ccc(-c2csc3[n+]2CCCCC3)cc1	98	93	108	101	+	126	+	0
NNC(=O)c1ccc(COc2cccc3ccccc23)o1	96	92	94	82	+	104	i	0
N#C/C(C(=O)NCCc1ccccc1)=C1/N=C(NC(=O)c2cccs2)c2ccccc21	?	?	?	?	i	?	.	.
CCOC(=O)N1CCC(NC(=O)CCS(=O)(=O)c2ccc3c(c2)CCN3C(C)=O)CC1	102	98	101	109	i	93	.	.
CCOC(=O)c1cnc2ccc(C(=O)OC)cc2c1Nc1ccc2c(c1)OCCO2	98	95	90	88	.	101	i	0
COc1ccc(-n2nc3c(c2NC(=O)c2ccc(Br)cc2)CS(=O)C3)cc1 (stereo unspecified)	108	103	100	103	i	101	.	.
COc1cc(/C=C2\SC(=S)N(CCC(=O)N3CCN(C)CC3)C2=O)cc(OC)c1OC	97	99	101	97	+	113	i	0
CCOC(=O)Cn1cc(-c2ccccc2)nn1	107	98	104	102	i	105	.	.
SMILES	MEP2-GFP yeast	RPL19A-GFP yeast	AGP1-GFP MLPCN	CIT2-GFP yeast	Myeloid diff MLP	LAP4-GFP MLPCN	Myeloid diff	GFP autofluor
CC(C)c1nc(CNC(=O)C2CCC(=O)N(Cc3ccc(Cl)cc3)C2)no1 (stereo unspecified)	99	100	94	98	i	89	.	.
Cc1ccc2c3c(cccc13)-c1ccccc1C2=O	80	?	84	102	i	91	.	.
CCOC(=O)c1oc2ccc(CNC3CCCCC3)c(Cl)c2c1C	107	101	102	95	+	111	i	0
O=C(CSc1ccc(-c2cccnc2)nn1)Nc1ccc(Br)cc1	106	99	104	94	i	109	i	0
O=C(COc1ccc2cc(Br)ccc2c1)N1CCCC1	97	105	88	92	i	107	.	.
C[C@@H]1CCCCO[C@H](CN(C)C(=O)C2CCCCC2)[C@@H](C)CN([C@H](C)CO)C(=O)c2cc(N(C)C)ccc2O1	.	.	.	.	i	.	i	0
CCOc1ccc(N2C(=O)CS/C2=N/NC(=O)COc2ccc3ccccc3c2)cc1	105	102	101	102	i	106	i	1
COc1cc2c(C(=O)NCCCOC(C)C)cn(CC(C)C)c(=O)c2cc1OC	99	103	99	92	i	103	.	.
N/C(=N\OC(=O)c1ccc(Cl)cc1Cl)c1ccc(Cl)cc1	94	101	53	110	i	113	.	.
O=C1CCC(c2ccc3ccccc3c2)O1 (stereo unspecified)	.	.	.	.	i	.	i	2
COc1cccc(/C=C/C(=O)OCC(=O)Nc2nnc(-c3ccccc3)o2)c1OC	.	.	.	.	i	.	.	.
Cc1ccc(Cn2cccc(NS(C)(=O)=O)c2=O)cc1	.	.	.	.	i	.	.	.
COc1ccc(C(=O)NC(=S)Nc2ccc(S(=O)(=O)Nc3cc(OC)nc(OC)n3)cc2)cc1	101	101	101	101	+	103	i	0
COc1ccccc1CN1C(=O)C2CC=CCC2C1=O (stereo unspecified)	97	101	102	94	i	104	i	1
O=C(NCCCN1CCOCC1)c1ccc(Sc2ccccc2Cl)c([N+](=O)[O-])c1	103	106	91	114	i	92	.	.
CCOc1cc(C(=O)NCCN2CCOCC2)cc(OCC)c1OCC	96	89	89	96	i	91	.	.
CC(C)CC(=O)Nc1ccc(C(=O)NNC(=O)C(c2ccccc2)c2ccccc2)cc1	99	100	100	95	i	95	i	0
